Source: PubChem BioAssay (NCATS)
“And” between values parts separate entries of the source, which are not always exact repeats. Equal values may be shown once. Results filed as inconclusive are left out. The source made the active and inactive calls. Calls come from the whole dose curve; as a rule, active = well fitted inhibition curve with a large enough effect; inconclusive = small, poorly fitted or top-dose-only effect; inactive = flat fitted curve, though single readings scatter.

Tests used:
GB4 = test: qHTS profiling for inhibitors of Plasmodium falciparum proliferation (AID 504749); note: potency is the fitted concentration of half-maximal effect; conditions: P. falciparum in erythrocytes, SYBR Green DNA, 72 h; series mostly up to 28.7 µM
Summary of the method: (§1)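 P. falciparum-infected erythrocytes (0.3% parasitemia, 2.5% hematocrit) incubated with compound 72 h at 37 C, 5% CO2. Parasite DNA detected by SYBR Green after lysis, overnight at room temperature; normalised to 0.29 uM artemisinin and DMSO.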

HB3 = test: as above; conditions: P. falciparum in erythrocytes, SYBR Green DNA, 72 h; series mostly up to 28.7 µM
Summary of the method: as §1

ICS = test: as above; conditions: P. falciparum in erythrocytes, SYBR Green DNA, 72 h; series mostly up to 28.7 µM
Summary of the method: as §1

JCK = test: as above; conditions: P. falciparum in erythrocytes, SYBR Green DNA, 72 h; series mostly up to 28.7 µM
Summary of the method: as §1

N140 = test: as above; conditions: P. falciparum in erythrocytes, SYBR Green DNA, 72 h; series mostly up to 28.7 µM
Summary of the method: as §1

P93_24 = test: as above; conditions: P. falciparum in erythrocytes, SYBR Green DNA, 72 h; series mostly up to 28.7 µM
Summary of the method: as §1

P94_40 = test: as above; conditions: P. falciparum in erythrocytes, SYBR Green DNA, 72 h; series mostly up to 28.7 µM
Summary of the method: as §1

PAD = test: as above; conditions: P. falciparum in erythrocytes, SYBR Green DNA, 72 h; series mostly up to 28.7 µM
Summary of the method: as §1

PC15 = test: as above; conditions: P. falciparum in erythrocytes, SYBR Green DNA, 72 h; series mostly up to 28.7 µM
Summary of the method: as §1

PC26 = test: as above; conditions: P. falciparum in erythrocytes, SYBR Green DNA, 72 h; series mostly up to 28.7 µM
Summary of the method: as §1

PC49 = test: as above; conditions: P. falciparum in erythrocytes, SYBR Green DNA, 72 h; series mostly up to 28.7 µM
Summary of the method: as §1

SC27B = test: as above; conditions: P. falciparum in erythrocytes, SYBR Green DNA, 72 h; series mostly up to 28.7 µM
Summary of the method: as §1

TAB109 = test: as above; conditions: P. falciparum in erythrocytes, SYBR Green DNA, 72 h; series mostly up to 28.7 µM
Summary of the method: as §1

TAB113 = test: as above; conditions: P. falciparum in erythrocytes, SYBR Green DNA, 72 h; series mostly up to 28.7 µM
Summary of the method: as §1

TAB165 = test: as above; conditions: P. falciparum in erythrocytes, SYBR Green DNA, 72 h; series mostly up to 28.7 µM
Summary of the method: as §1

CRL-7250 = normal cell line; test: Cytotoxic Profiling of Annotated Libraries Using Quantitative High-Throughput Screening (AID 1296008); conditions: Five cell lines viability, CellTiter-Glo ATP luminescence, 48-72 h; max response: active compounds read low; for max response: % is set by controls: 0 for no effect and ±100 for the full control effect
Summary of the method: (§2)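 Cells exposed to compounds for 48 or 72 hr at 37 degrees Celsius. Viability read as ATP-coupled luminescence with CellTiter-Glo after 10 min at room temperature.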

HEK293 = test: as above; conditions: Five cell lines viability, CellTiter-Glo ATP luminescence, 48-72 h; max response: active compounds read low
Summary of the method: as §2

HaCat = test: as above; conditions: Five cell lines viability, CellTiter-Glo ATP luminescence, 48-72 h; max response: active compounds read low
Summary of the method: as §2

KB-3-1 = test: as above; conditions: Five cell lines viability, CellTiter-Glo ATP luminescence, 48-72 h; max response: active compounds read low
Summary of the method: as §2

W2 = test: qHTS profiling for inhibitors of Plasmodium falciparum proliferation (AID 504749); note: potency is the fitted concentration of half-maximal effect; conditions: P. falciparum in erythrocytes, SYBR Green DNA, 72 h; series mostly up to 28.7 µM
Summary of the method: as §1
Note: nearly all actives have a fitted effect of over 60% in size.

CCOc1ccc2ccccc2c1C(=O)N[C@@H]1C(=O)N2[C@@H]1SC(C)(C)[C@@H]2C(=O)O
inactive: Potency (GB4) | Potency (HB3) | Potency (ICS) | Potency (JCK) | Potency (N140) | Potency (P93_24) | Potency (P94_40) | Potency (PAD) | Potency (PC15) | Potency (PC26) | Potency (PC49) | Potency (SC27B) | Potency (TAB109) | Potency (TAB113) | Potency (TAB165) | outcome (CRL-7250) | max response (HEK293) 0.937% | outcome (HEK293) | max response (HaCat) 4.96% | outcome (HaCat) | max response (KB-3-1) -11.5% and -0.445%

CC(COc1ccccc1)NC(C)C(O)c1ccc(O)cc1 (configuration not stated)
inactive: max response (CRL-7250) -14.7% | outcome (HEK293) | max response (HaCat) -5.97% | max response (KB-3-1) 15.9%

Cc1cccc(Nc2cc(Cl)nc(SCC(=O)O)n2)c1C
inactive: Potency (GB4) | Potency (HB3) | Potency (ICS) | Potency (JCK) | Potency (N140) | Potency (P93_24) | Potency (P94_40) | Potency (PAD) | Potency (PC15) | Potency (PC26) | Potency (PC49) | Potency (SC27B) | Potency (TAB109) | Potency (TAB113) | Potency (TAB165) | Potency (W2) | max response (CRL-7250) 0.443% and 0.95% | max response (HEK293) 1.85% and -1.17% | max response (HaCat) 1.74% | outcome (HaCat) | max response (KB-3-1) 6.42% and 8.75%

O=C(CCCN1CCN(c2ccccn2)CC1)c1ccc(F)cc1
inactive: Potency (GB4) | Potency (HB3) | Potency (ICS) | Potency (JCK) | Potency (N140) | Potency (P93_24) | Potency (P94_40) | Potency (PAD) | Potency (PC15) | Potency (PC26) | Potency (PC49) | Potency (SC27B) | Potency (TAB109) | Potency (TAB113) | Potency (TAB165) | Potency (W2) | max response (CRL-7250) -29% | outcome (CRL-7250) | max response (HEK293) -14.9% | max response (HaCat) -5.51% and 4.13% | max response (KB-3-1) 7.83% and 2.47%

C[C@@H]1C[C@H]2[C@@H]3C[C@H](F)C4=CC(=O)C=C[C@]4(C)[C@@]3(F)[C@@H](O)C[C@]2(C)[C@@]1(O)C(=O)CO
inactive: max response (CRL-7250) -4.29% | outcome (CRL-7250) | max response (HEK293) -7.17% | outcome (HEK293) | max response (HaCat) -8.88% and 2.84% | max response (KB-3-1) 18.2% | outcome (KB-3-1)

Cc1cc2nc3c(=O)[nH]c(=O)nc-3n(C[C@H](O)[C@H](O)[C@H](O)CO)c2cc1C
inactive: outcome (CRL-7250) | max response (HEK293) -5.47% | max response (HaCat) -19.1% | max response (KB-3-1) -1.52% and 0.485%

CCCCc1ncc(/C=C(\Cc2cccs2)C(=O)O)n1Cc1ccc(C(=O)O)cc1
inactive: Potency (GB4) | Potency (HB3) | Potency (ICS) | Potency (JCK) | Potency (N140) | Potency (P93_24) | Potency (P94_40) | Potency (PAD) | Potency (PC15) | Potency (PC26) | Potency (PC49) | Potency (SC27B) | Potency (TAB109) | Potency (TAB113) | Potency (TAB165) | Potency (W2) | max response (CRL-7250) 0.696% | outcome (CRL-7250) | max response (HEK293) 1.61% and 1.3% | max response (HaCat) -8.96% | max response (KB-3-1) -5.45% and 6.97%

COc1ccc2[nH]c(S(=O)Cc3ncc(C)c(OC)c3C)nc2n1 (configuration not stated)
inactive: outcome (CRL-7250) | outcome (HEK293) | max response (HaCat) -5.32% | outcome (HaCat) | max response (KB-3-1) 2.51% | outcome (KB-3-1)
active: Potency (ICS) 7.94 µM | Potency (N140) 6.31 µM | Potency (P93_24) 7.94 µM | Potency (P94_40) 8.91 µM | Potency (PAD) 4.47 µM | Potency (PC49) 7.94 µM | Potency (SC27B) 8.91 µM | Potency (TAB109) 8.91 µM | Potency (TAB113) 8.91 µM | Potency (TAB165) 7.94 µM | Potency (W2) 9.53 µM

CC(C)(C(=O)O)c1ccc(C(O)CCCN2CCC(C(O)(c3ccccc3)c3ccccc3)CC2)cc1 (configuration not stated)
inactive: max response (CRL-7250) -9.99% | outcome (CRL-7250) | max response (HEK293) 4.11% | outcome (HEK293) | outcome (HaCat) | max response (KB-3-1) -2.58% and -5.29%

c1ccc(CN(CC2=NCCN2)c2ccccc2)cc1
active: Potency (PC49) 3.16 µM | Potency (W2) 7.57 µM
inactive: Potency (HB3) | max response (CRL-7250) 3.95% and 1.52% | max response (HEK293) 0.31% and -21.2% | max response (HaCat) 4.83% | outcome (HaCat) | max response (KB-3-1) -11.4% and 8.49%

CN1[C@@H]2CC[C@H]1CC(OC(=O)C(O)c1ccccc1)C2 (some centres not stated)
inactive: max response (CRL-7250) 1.28% | max response (HEK293) -8.16% | outcome (HaCat) | max response (KB-3-1) 3.38% and -1.31% and -10.9%

NC(N)=NCCC[C@H](N)C(=O)O
inactive: outcome (CRL-7250) | max response (HEK293) -4.96% | outcome (HaCat)
